The results in this text go back to PubChem BioAssay.

Assay [1] has as its target 6-phosphogluconate dehydrogenase, decarboxylating (Homo sapiens) (UniProt P52209). Kind of assay: inhibition of human phosphogluconate dehydrogenase – biochemical, recombinant enzyme, NADPH absorbance, primary screen (AID 1159550;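 active means at least 20% inhibition of 6-phosphogluconate dehydrogenase activity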). Particulars: recombinant 6PGD, NADPH absorbance 341 nm; at 10 µM; stronger effect = higher value.
The target in assay [2] is ATP-dependent translocase ABCB1 (Homo sapiens) (UniProt P08183). Kind of assay: P-glycoprotein substrate transport blockade – cell-based (AID 377; in the data active means fluorescence slope change above about 50%). The conditions noted are these: MDR1-expressing cells, fluorescent substrate accumulation slope; stronger effect = higher value; concentration not given here.
Assay [3] is described as follows: blockers of polyQ-driven CASP3 activation – cell-based (AID 1583). The conditions noted are these: polyglutamine-induced caspase-3 activation, cell assay; stronger effect = higher value;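 tested at 10 µM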.
Assay [4] in a line: yeast 75Q aggregation reduction – 75Q-TubU reporter (AID 1593). The conditions noted are these: Yeast 75Q polyglutamine aggregation reporter.
Assay [5] can be described thus: selective SMN2 exon splicing luciferase activators – cell-based, SMN2/SMN1 luciferase reporters (AID 1598). Particulars: SMN2 vs SMN1 luciferase splicing reporter cells, at 10 µM; SMN1 luciferase ratio: measured here: SMN1 luciferase reporter average; SMN2 luciferase ratio: measured here: SMN2 luciferase reporter average, stronger effect = higher value; SMN2/SMN1 luciferase ratio: stronger effect = higher value.

Assay [6] in a line: restoration of touch response, mutant HTT neurons – whole organism, C. elegans mechanosensory neurons, N-terminal huntingtin (AID 1599). Particulars: C. elegans polyQ-huntingtin mechanosensory neurons, stronger effect = higher value.
Assay [7] in a line: blockers of cytochrome c efflux from mitochondria – biochemical, purified mitochondria (AID 1603).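 Further: mouse liver mitochondria challenged with calcium chloride; signal normalized to the plate average as 100%.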 The conditions noted are these: stronger effect = lower value.
Assay [8] in a line: polyglutamine aggregate formation blockers (AID 1604). The conditions noted are these: polyglutamine-induced protein aggregation inhibition assay; stronger effect = higher value; tested at 2.5 µM.
Assay [9] can be described thus: glutamate transport activators, MN-1 cells, MN-1 cell line (AID 1612).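 Further: tested at 1 µM final; 0% = mean of DMSO vehicle wells on each plate; positive means more glutamate uptake than control and negative means less.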 Particulars: MN-1 motor neuron cells, stronger effect = higher value.
The nature of assay [10]: 75Q-TubH aggregate inhibition, S. cerevisiae, yeast (AID 1616). The conditions noted are these: S. cerevisiae 75Q-TubH polyglutamine aggregation suppression; stronger effect = higher value.
The nature of assay [11]: compounds altering circadian rhythm period length – cell-based, LOPAC library, luminescence reporter (AID 2774).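 Further: values are relative to mean of DMSO wells on each plate.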 Particulars: circadian reporter cells, at 7 µM, actives lie on both sides.
A short description of assay [12]: compounds altering viability of human ES cells (AID 493140).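 Further: cells exposed to compounds for four days before counting.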 Particulars: human embryonic stem cell survival screen; stronger effect = higher value.
Assay [13] deals with Hepatitis C virus NS3 helicase. The experiment in a line: blockers of NS3h binding to ssDNA – biochemical, fluorescence polarization, LOPAC1280 library, primary screen (AID 687035; in the data active means inhibition above about 37%). The conditions noted are these: Purified HCV NS3 helicase, Cy5-dT15 ssDNA binding fluorescence polarization; stronger effect = higher value; concentration not given here.
A short description of assay [14]: compounds altering Cy5-DNA-NS3h complex signal – biochemical, LOPAC1280, artefact control for HCV NS3 helicase inhibitor project (AID 687037). Particulars: Cy5-DNA-NS3h complex fluorescence interference counterscreen.
A short description of assay [15]: EMT-state selective cytotoxicity in co-culture – imaging, PC-3E GFP, TEM4-18 mCherry, primary screen (AID 1345086;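 active means compounds killing one labelled cell type while sparing the other, by normalised counts and ratio limits, not self-fluorescent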;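 further: cells exposed to compound for 72 h before imaging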;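 on red/green cell ratio (normalised): normalised mesenchymal count divided by normalised epithelial count so high means epithelial killing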). The conditions noted are these: PC-3E GFP / TEM4-18 mCherry co-culture, imaging cell counts, at 1 µM.
Assay [16] concerns Aerobactin synthetase IucA (Klebsiella pneumoniae). The experiment in a line: inhibition of K. pneumoniae IucA enzyme – biochemical, Tocris library, absorbance (AID 1345561).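 Further: 100% = enzyme without compound and 0% = no enzyme.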 Particulars: purified IucA enzyme assay, absorbance (OD) read-out; stronger effect = lower value;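 tested at 8 µM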.
The test system of assay [17] is Aerobactin synthetase IucA (Klebsiella pneumoniae hvKP1). Kind of assay: IucA enzyme inhibition, primary screen, biochemical, Spectrum library (AID 1346200).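 Further: 100% = wells without compound and 0% = wells lacking enzyme.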 Particulars: malachite green pyrophosphate, A620, at 8 µM, stronger effect = lower value.
The test system of assay [18] is Aerobactin synthetase IucA (Klebsiella pneumoniae, hypervirulent). The experiment in a line: biochemical IucA inhibition screen of LOPAC library by absorbance (AID 1346212).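 Further: 100% = no compound wells and 0% = no enzyme wells.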 Particulars: IucA enzyme assay, absorbance (OD) readout; stronger effect = lower value;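 tested at 8 µM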.
Assay [19] is described as follows: viability loss in pontine glioma line – cell-based, SU-DIPG-XVII, MIPE5.0, CellTiter-Glo, qHTS, dose response (AID 1347060; cut-off not given, nearly all actives have AC50 up to about 26 µM;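 further: cells exposed to compound for 48 hours before viability readout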). The conditions noted are these: CellTiter-Glo ATP luminescence.
Assay [20] is described as follows: viability loss in pontine glioma line – cell-based, SU-DIPG-IV, MIPE4.0, CellTiter-Glo, qHTS, dose response (AID 1347063; cut-off not given, nearly all actives have AC50 up to about 30 µM;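 further: compound exposure lasted 48 hours before the viability readout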). Particulars: CellTiter-Glo ATP luminescence.
Assay [21] can be described thus: growth inhibition of DIPG cells – cell-based, MIPE4.0 library, CellTiter-Glo luminescence, qHTS (AID 1347066; cut-off not given, nearly all actives have AC50 up to about 30 µM;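 further: cells exposed to compound for 48 hours before readout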). The conditions noted are these: SU-DIPG-VI viability, CellTiter-Glo ATP luminescence.
Assay [22] in a line: JHH-DIPG-1 glioma cell viability, MIPE5.0 library, CellTiter-Glo luminescence, qHTS (AID 1347067; cut-off not given, nearly all actives have AC50 up to about 26 µM;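 further: cells exposed to compound for 48 hours before readout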). The conditions noted are these: JHH-DIPG-1 glioma viability, CellTiter-Glo ATP luminescence.
Assay [23] can be described thus: growth inhibition of DIPG cells – cell-based, MIPE5.0 library, qHTS (AID 1347068; cut-off not given, nearly all actives have IC50 up to about 30 µM). The conditions noted are these: SU-DIPG-XXV viability.
A short description of assay [24]: chitosan synthesis blockers in C. neoformans – flow cytometry, Cibacron Brilliant Red staining (AID 1347148).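 Further: compound exposure lasted three days at 37 degrees C.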 Particulars: Cryptococcus neoformans chitosan, stronger effect = lower value; at 10 µM unless noted.
The nature of assay [25]: blockers of cellular phospholipid synthesis – cell-based, LOPAC library, screen 4, primary screen (AID 1347384). Particulars: animal cells, phospholipid biosynthesis inhibition screen; at 10 µM.
Assay [26] can be described thus: MELAS cybrid and Rieske KO viability enhancers – cell-based, MELAS cybrids, Rieske KO mouse fibroblasts, CellTiter-Glo, primary screen (AID 1508586;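 active means mean z-score across replicates of 1.96 or higher in either the MELAS or the Rieske mutant cell line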;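 further: z relative to plate mean and SD of compound and empty wells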). The conditions noted are these: low glucose.
For assay [27], the target named is Mitogen-activated protein kinase 7 (Homo sapiens) (UniProt Q13164). The experiment in a line: Gal4-ERK5 driven luciferase induction – cell-based, HTS, primary screen (AID 1508626;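 active means luciferase signal above three times the same-plate solvent-only control wells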;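 further: luciferase driven by Gal4-ERK5 fusion binding five Gal4 sites before minimal TATA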). The conditions noted are these: HeLa Gal4-ERK5 transactivation, 18 h, at 5 µM, stronger effect = higher value.
The nature of assay [28]: galactose survival enhancers in mitochondrial complex I cybrids – cell-based, galactose medium, ATP luminescence, primary screen (AID 1645843;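 active means z-score of at least 1.8 in each of two replicates, scored against plate mean and spread of sample wells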;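 further: positive z means more ATP and so rescue of galactose-driven cybrid death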). Particulars: complex I mutant cybrid cells, 72 h, stronger effect = higher value.

The structures appear in SMILES notation. Values joined by “and” are separate entries in the source; they are usually repeats but may differ in a detail not shown here. Equal values may be shown once. Records with an inconclusive call do not appear. For some assays here: Results with a measured potency or affinity are listed apart. Active and inactive are the calls of the source. Unless noted, how the calls were made is not given here.

6-phosphogluconate dehydrogenase, decarboxylating (Homo sapiens), sequence (P52209 whole entry, looked up): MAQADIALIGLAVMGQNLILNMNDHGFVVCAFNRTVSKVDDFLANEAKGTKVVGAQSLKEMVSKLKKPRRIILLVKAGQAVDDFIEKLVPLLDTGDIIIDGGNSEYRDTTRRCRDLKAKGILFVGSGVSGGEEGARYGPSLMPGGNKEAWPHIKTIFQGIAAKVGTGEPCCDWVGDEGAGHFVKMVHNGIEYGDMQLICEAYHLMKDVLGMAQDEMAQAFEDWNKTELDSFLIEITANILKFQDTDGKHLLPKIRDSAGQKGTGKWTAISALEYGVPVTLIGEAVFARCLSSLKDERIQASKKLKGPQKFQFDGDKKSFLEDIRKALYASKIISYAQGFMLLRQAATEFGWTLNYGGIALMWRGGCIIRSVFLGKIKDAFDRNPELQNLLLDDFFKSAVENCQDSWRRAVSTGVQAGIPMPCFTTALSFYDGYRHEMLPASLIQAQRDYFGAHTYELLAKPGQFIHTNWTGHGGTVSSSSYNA
ATP-dependent translocase ABCB1 (Homo sapiens), sequence (P08183 whole entry, looked up): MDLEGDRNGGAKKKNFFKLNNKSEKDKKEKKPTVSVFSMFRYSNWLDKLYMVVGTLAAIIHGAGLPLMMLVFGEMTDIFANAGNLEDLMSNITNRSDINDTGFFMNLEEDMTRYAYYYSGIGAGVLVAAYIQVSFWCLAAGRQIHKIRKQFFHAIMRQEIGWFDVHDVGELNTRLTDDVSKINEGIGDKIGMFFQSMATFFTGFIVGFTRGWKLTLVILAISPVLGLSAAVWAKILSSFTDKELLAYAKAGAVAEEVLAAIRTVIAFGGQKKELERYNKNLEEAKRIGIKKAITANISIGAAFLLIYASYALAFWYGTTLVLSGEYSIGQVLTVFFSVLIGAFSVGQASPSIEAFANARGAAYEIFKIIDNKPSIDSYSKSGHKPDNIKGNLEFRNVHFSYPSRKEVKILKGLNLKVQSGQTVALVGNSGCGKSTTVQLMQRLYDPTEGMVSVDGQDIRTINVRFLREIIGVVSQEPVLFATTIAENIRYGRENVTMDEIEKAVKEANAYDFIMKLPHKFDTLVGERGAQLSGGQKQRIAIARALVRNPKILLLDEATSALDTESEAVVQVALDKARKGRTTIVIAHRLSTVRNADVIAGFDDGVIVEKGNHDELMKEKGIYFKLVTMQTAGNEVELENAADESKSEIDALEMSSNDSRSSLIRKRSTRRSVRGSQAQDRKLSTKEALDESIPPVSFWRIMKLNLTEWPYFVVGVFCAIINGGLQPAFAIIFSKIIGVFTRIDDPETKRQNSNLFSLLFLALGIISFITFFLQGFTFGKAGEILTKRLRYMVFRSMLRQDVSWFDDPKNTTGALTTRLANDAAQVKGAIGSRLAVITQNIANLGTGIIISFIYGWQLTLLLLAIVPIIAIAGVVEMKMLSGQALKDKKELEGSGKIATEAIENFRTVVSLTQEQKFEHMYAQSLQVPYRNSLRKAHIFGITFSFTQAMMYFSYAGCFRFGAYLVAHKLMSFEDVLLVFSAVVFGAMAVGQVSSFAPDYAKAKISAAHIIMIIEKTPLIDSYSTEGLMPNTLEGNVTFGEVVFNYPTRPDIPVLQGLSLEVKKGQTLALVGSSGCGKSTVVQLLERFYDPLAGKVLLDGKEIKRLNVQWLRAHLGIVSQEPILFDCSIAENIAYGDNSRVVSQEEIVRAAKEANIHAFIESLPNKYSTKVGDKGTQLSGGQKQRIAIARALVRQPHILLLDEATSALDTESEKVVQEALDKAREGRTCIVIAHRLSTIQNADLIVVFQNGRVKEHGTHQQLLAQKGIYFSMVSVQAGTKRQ
Mitogen-activated protein kinase 7 (Homo sapiens), sequence (Q13164 whole entry, looked up, the tested form may be a part): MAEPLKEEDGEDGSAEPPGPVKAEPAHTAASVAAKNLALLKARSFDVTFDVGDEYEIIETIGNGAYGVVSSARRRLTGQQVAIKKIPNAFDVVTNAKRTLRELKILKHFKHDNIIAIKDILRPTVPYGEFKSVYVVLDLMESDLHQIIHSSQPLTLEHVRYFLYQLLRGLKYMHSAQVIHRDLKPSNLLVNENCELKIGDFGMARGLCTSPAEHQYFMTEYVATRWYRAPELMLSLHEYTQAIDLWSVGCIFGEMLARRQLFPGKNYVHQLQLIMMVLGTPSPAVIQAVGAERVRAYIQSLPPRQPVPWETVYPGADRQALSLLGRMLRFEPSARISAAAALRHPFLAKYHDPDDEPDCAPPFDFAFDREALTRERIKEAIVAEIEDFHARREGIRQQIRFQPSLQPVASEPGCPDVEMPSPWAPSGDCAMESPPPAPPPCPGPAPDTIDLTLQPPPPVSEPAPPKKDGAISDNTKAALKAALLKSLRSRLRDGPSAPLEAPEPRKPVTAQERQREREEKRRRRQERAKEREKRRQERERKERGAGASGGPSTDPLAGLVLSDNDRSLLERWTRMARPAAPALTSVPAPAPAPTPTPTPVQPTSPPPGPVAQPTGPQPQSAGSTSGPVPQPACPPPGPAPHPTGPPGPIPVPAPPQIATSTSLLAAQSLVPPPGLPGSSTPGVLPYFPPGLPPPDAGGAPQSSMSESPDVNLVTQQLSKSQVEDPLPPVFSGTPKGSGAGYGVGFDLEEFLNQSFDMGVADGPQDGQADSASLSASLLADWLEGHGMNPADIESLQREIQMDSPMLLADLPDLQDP

Regarding `C[C@H]1CC[C@]2(NC1)O[C@H]1C[C@H]3[C@@H]4CC[C@H]5C[C@@H](O[C@@H]6O[C@H](CO)[C@H](O[C@@H]7O[C@H](CO)[C@@H](O)[C@H](O[C@@H]8OC[C@@H](O)[C@H](O)[C@H]8O)[C@H]7O[C@@H]7O[C@H](CO)[C@@H](O)[C@H](O)[C@H]7O)[C@H](O)[C@H]6O)CC[C@]5(C)[C@H]4CC[C@]3(C)[C@H]1[C@@H]2C`, the inhibition in assay [1] is 1.84% (inactive).

For `COc1cc2c3cc1Oc1cc(ccc1O)C[C@@H]1c4c(cc(OC)c(O)c4Oc4ccc(cc4)C[C@H]3N(C)CC2)CCN1C`, in [1], the inhibition is -17.6% (inactive).

Take `CC[C@@]1(O)C(=O)OCc2c1cc1n(c2=O)Cc2cc3ccccc3nc2-1`: the fluorescence slope change in assay [2] was 24.5% (inactive). The values for the inhibition in [3], in assay [13] and in assay [1] were -22.8%, 0% (inactive) and 3.3% (inactive), respectively. In addition, the score in assay [4] amounted to 1.92. The SMN1 luciferase ratio in [5] stood at 0.16. The SMN2/SMN1 luciferase ratio in assay [5] was 1.74 (active). For the same compound, the SMN2 luciferase ratio in assay [5] turned out to be 0.26. Further, in [6], the rescue above control was 0. Moreover, the cytochrome c release ratio in assay [7] was determined as 0.94. For the same compound, the inhibition of aggregation in assay [8] was -7.84%. The glutamate uptake change in [9] is -25.7%. Besides, in assay [10], the aggregation suppression score was found to be 1.49. Besides, the period change in [11] was -0.48 h (inactive). The survival in assay [12] is 0.833 (inactive). For the same compound, the fluorescence ratio (interference) in [14] is 1 (inactive). For the same compound, the red/green cell ratio (normalised) in assay [15] (actives lie on both sides) is 1.07 (inactive). In addition, the normalised cell number in assay [15] (measured here: epithelial PC-3E GFP cell survival) is 0.28; in assay [15] (measured here: mesenchymal TEM4-18 mCherry cell survival), 0.3. Besides, the remaining activity in assay [16] was 122% (inactive); in [18], 90% (inactive). In [17], the activity remaining is 107% (inactive). The values for the AC50 in assay [19], in [20] and in assay [22] were 0.0166 µM (active), 0.0469 µM (active) and 1.48 µM (active), respectively. Besides, the compound was classed as inactive in assay [21], in [23] and in assay [25]. The fold fluorescence in assay [24] was 6.75 [at 143.5 µM] (inactive). The z-score is -0.725 (inactive) and -0.263 (inactive) and -1.18 (inactive) in assay [26] (MELAS cybrid survival, CellTiter-Glo 48 h, stronger effect = higher value); 0.467 and -0.232 and -0.237 in [26] (Rieske KO mouse fibroblast survival, CellTiter-Glo 72 h); -0.96 (inactive) and -0.91 (inactive) and -2.17 (inactive) in assay [28]. In addition, the luciferase signal in [27] is 28 AU (inactive).
